Records with an inconclusive call do not appear. Where a call stands in place of a potency, no number is given. Values without a mark were called inactive. Calls of active or inactive are those of the source. The call rests on the fitted dose curve; in most records, active means well fitted curve in the direction sought with a large enough effect; inconclusive means small, poorly fitted or top-dose-only effect, or another doubt; inactive means no such curve, though single readings can be large; an effect the other way counts as inactive or inconclusive.
How the values were obtained:
[1] = target: Rap guanine nucleotide exchange factor 3 (Homo sapiens) (UniProt O95398); experiment: Confirmatory qHTS for antagonist of cAMP-regulated guanine nucleotide exchange factor 3 (EPAC1) (AID 1645880); further: nearly all actives have a fitted effect of over 55% in size; further: potency means the concentration at half of the fitted maximal effect
How it was run: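 Nucleotide exchange uses 100 nM EPAC1, 250 nM RAP1B-BODIPY-GDP and 50 uM GDP, with compounds in a concentration-titration series. After 5 min at room temperature, fluorescence (480 nm ex/540 nm em) is read every 5 min for 30 min. Data are normalized to control ATA and DMSO.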

[2] = target: Rap guanine nucleotide exchange factor 3 (Homo sapiens) (UniProt O95398); experiment: Confirmatory qHTS for agonist of cAMP-regulated guanine nucleotide exchange factor 3 (EPAC1) (AID 1645881); further: nearly all actives have a fitted effect of over 75% in size; further: potency means the concentration at half of the fitted maximal effect;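 on activation: EPAC1 catalysed release of BODIPY-GDP from Rap1B seen as fluorescence loss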
[3] = target: Rap guanine nucleotide exchange factor 4 (Homo sapiens) (UniProt Q8WZA2); experiment: Confirmatory qHTS for agonist of cAMP-regulated guanine nucleotide exchange factor 4 (EPAC2) (AID 1645884);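 further: nucleotide exchange releases bodipy-GDP from Rap1 and this lowers its fluorescence; nearly all actives have a fitted effect of over 65% in size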; further: potency means the concentration at half of the fitted maximal effect
[4] = target: Rap guanine nucleotide exchange factor 4 (Homo sapiens) (UniProt Q8WZA2); experiment: Confirmatory qHTS for antagonist of cAMP-regulated guanine nucleotide exchange factor 4 (EPAC2) (AID 1645885); further: nearly all actives have a fitted effect of over 25% in size
[5] = target: Rap guanine nucleotide exchange factor 3 (Homo sapiens) (UniProt O95398); experiment: Counterscreen qHTS for antagonist of cAMP-regulated guanine nucleotide exchange factor 3 (EPAC1) (AID 1645888);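 further: fluorescence loss as bound BODIPY-GDP is released from Rap1B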
How it was run: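 Rap1B-BODIPY-GDP 250 nM + GDP 50 uM; cpds 7-pt, final 9.74 nM–152 uM (activator mode) or from 7.32 nM upwards (inhibitor mode); RT; FI 480/540 nm at 5 and 30 min, then ± cAMP, reread.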

Sequence of Rap guanine nucleotide exchange factor 3 (Homo sapiens) (O95398 whole entry, looked up): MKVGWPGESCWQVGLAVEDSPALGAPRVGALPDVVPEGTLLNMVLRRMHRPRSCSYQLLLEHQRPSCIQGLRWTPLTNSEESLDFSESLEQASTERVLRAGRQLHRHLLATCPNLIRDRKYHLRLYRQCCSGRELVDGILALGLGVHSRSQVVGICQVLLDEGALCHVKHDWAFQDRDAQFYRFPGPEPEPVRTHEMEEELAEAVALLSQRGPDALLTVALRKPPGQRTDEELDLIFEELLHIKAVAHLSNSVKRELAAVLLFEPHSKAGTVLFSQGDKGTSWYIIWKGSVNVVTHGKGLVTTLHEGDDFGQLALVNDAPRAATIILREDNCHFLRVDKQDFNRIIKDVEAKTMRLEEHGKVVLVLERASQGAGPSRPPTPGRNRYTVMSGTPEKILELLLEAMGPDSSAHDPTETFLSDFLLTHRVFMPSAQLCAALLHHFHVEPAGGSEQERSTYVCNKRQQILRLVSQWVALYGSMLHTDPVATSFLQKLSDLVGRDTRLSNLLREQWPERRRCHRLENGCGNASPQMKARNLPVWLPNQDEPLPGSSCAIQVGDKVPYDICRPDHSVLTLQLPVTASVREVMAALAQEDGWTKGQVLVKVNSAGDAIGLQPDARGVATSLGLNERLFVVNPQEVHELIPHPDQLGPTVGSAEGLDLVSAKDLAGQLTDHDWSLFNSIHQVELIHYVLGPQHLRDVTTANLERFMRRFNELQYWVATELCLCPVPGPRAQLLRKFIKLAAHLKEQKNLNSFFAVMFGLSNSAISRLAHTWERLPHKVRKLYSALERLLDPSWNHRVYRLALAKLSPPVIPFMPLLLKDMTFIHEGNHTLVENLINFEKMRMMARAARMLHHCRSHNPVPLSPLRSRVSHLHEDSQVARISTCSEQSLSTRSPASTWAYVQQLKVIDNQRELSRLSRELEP
Sequence of Rap guanine nucleotide exchange factor 4 (Homo sapiens) (Q8WZA2 whole entry, looked up): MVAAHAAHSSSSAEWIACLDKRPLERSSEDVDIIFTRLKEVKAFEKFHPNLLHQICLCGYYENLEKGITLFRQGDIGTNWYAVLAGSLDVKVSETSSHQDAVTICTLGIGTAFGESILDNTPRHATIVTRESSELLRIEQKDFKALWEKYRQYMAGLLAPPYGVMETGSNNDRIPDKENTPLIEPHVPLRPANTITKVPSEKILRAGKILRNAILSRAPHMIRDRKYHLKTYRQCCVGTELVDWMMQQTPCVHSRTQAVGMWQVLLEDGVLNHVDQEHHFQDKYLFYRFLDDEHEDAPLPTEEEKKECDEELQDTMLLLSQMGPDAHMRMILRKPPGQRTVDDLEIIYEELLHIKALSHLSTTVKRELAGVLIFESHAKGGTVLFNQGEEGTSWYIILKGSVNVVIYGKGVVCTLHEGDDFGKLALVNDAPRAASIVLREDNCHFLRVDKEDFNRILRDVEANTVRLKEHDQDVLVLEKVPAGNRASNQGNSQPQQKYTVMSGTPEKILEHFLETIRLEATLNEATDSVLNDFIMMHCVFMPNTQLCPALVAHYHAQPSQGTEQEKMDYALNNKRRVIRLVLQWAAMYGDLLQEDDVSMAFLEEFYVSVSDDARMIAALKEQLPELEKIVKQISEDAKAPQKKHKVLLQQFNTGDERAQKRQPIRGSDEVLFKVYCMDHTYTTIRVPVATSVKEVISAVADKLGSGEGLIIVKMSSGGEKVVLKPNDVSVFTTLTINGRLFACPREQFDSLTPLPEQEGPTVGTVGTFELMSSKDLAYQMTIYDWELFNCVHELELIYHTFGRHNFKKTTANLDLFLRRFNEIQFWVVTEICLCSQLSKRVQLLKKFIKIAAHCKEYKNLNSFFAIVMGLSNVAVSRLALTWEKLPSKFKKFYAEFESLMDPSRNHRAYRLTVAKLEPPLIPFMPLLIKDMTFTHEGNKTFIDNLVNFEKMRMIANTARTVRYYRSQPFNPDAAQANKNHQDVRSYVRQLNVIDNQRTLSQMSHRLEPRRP

`CC(C)(C)NC(=O)NC(=O)CN1CCc2ccccc21` was tested, and the Potency [1] was “inactive”, the Potency [2] was “inactive” and the activation [3] was 4.54% [at 17.1 µM, percent relative to cAMP agonist control]. For the same compound, the Potency [4] was “inactive” and the activity change, negative = inhibition [5] was 5.54% [at 30.8 µM].
`COc1ccc(C=C2SC(=O)NC2=O)cc1OC` was tested, and the Potency [1] was “inactive”, the Potency [2] was “inactive” and the activation [3] was 12% [at 17.1 µM, percent relative to cAMP agonist control]. The Potency [4] was “inactive” and the activity change, negative = inhibition [5] was 12.5% [at 30.8 µM].
With `CCOC(=O)Cn1c(-c2cccs2)cc2cc(Cl)ccc21` the Potency [1] was “inactive”, the Potency [2] was “inactive” and the Potency [3] was “inactive”. The outcome [4] was “inactive [at 12.7 µM]” and the Potency [5] was “inactive”.
For `CCC(=O)N1N=C(c2cccs2)CC1c1ccc(OC)cc1` (stereo not given), the Potency [1] was “inactive”, the Potency [2] was “inactive” and the Potency [3] was “inactive”. For the same compound, the Potency [4] was “inactive” and the Potency [5] was “inactive”.
`COC(=O)c1ccccc1NC1=C/C(=N\S(=O)(=O)c2ccc(C(=O)O)cc2)c2ccccc2C1=O` was tested, and the Potency [1] was 22.4 µM (active), the Potency [2] was “inactive” and the activation [3] was 7.9% [at 17.1 µM, percent relative to cAMP agonist control]. The Potency [4] was “inactive” and the activity change, negative = inhibition [5] was 14.1% [at 30.8 µM].
`COc1cc2c(C#N)c(N3CCCC3)nc(N)c2c(N)n1` was tested, and the Potency [1] was 37.9 µM (active), the Potency [2] was “inactive” and the Potency [3] was “inactive”. The Potency [4] was “inactive” and the Potency [5] was “inactive”.
For `CCOC(=O)CSc1ccc2nnc(-c3ccccc3)n2n1`, the Potency [1] was “inactive”, the Potency [2] was “inactive” and the activation [3] was 7.87% [at 17.1 µM, percent relative to cAMP agonist control]. For the same compound, the Potency [4] was “inactive” and the activity change, negative = inhibition [5] was -6.6% [at 30.8 µM].
With `COc1cc(/C=C/C(=O)OCC(=O)Nc2oc(C)c3c(C)n[nH]c(=O)c23)ccc1OC(F)F` the Potency [1] was “inactive”, the Potency [2] was “inactive” and the Potency [3] was “inactive”. For the same compound, the Potency [4] was “inactive” and the Potency [5] was “inactive”.
With `COc1ccc(CN2C(=O)CN(S(C)(=O)=O)CC2(C)C(=O)Nc2c(C)cccc2C)cc1OC` (stereo not given) the Potency [1] was “inactive”, the Potency [2] was “inactive” and the activation [3] was 5.79% [at 17.1 µM, percent relative to cAMP agonist control]. For the same compound, the Potency [4] was “inactive” and the activity change, negative = inhibition [5] was -5.99% [at 30.8 µM].
For `Cc1cc(N)c2cc(NC(=O)/C=C/c3ccccc3Cl)ccc2n1`, the Potency [1] was 37.9 µM (active), the Potency [2] was 100 µM (active) and the Potency [3] was 56.2 µM (active). For the same compound, the Potency [4] was “inactive” and the Potency [5] was “inactive”.
`CCN1C(=O)/C(=C/c2ccc(N3CCCC3)cc2)NC1=S` was tested, and the Potency [1] was “inactive”, the Potency [2] was “inactive” and the activation [3] was 1.83% [at 17.1 µM, percent relative to cAMP agonist control]. For the same compound, the Potency [4] was “inactive” and the activity change, negative = inhibition [5] was 97.9% [at 30.8 µM].
In the case of `Cc1ccc(/C=C2\SC(=S)N(NS(=O)(=O)c3ccc(C)cc3)C2=O)cc1`, the Potency [1] is reported as 39.8 µM (active), the Potency [2] is reported as “inactive” and the activation [3] is reported as 11.9% [at 17.1 µM, percent relative to cAMP agonist control]. The Potency [4] was “inactive” and the activity change, negative = inhibition [5] was -10.4% [at 30.8 µM].
For `COc1cc(C)cc(C(=O)C=Cc2ccccc2)c1O`, the Potency [1] was “inactive”, the Potency [2] was “inactive” and the activation [3] was 3.76% [at 17.1 µM, percent relative to cAMP agonist control]. For the same compound, the Potency [4] was “inactive” and the activity change, negative = inhibition [5] was 12.7% [at 30.8 µM].
For `CC(=O)C[C@H]1SC[C@@H](C(C)C)N1S(=O)(=O)c1ccc(C)cc1`, the Potency [1] was “inactive”, the Potency [2] was “inactive” and the Potency [3] was “inactive”. For the same compound, the Potency [4] was “inactive” and the Potency [5] was “inactive”.
`CN(c1ccccc1)S(=O)(=O)c1cccc(Cl)c1Cl` was tested, and the Potency [1] was “inactive”, the Potency [2] was “inactive” and the Potency [3] was “inactive”. The Potency [4] was “inactive” and the Potency [5] was “inactive”.
`CCN(CC(=O)Nc1ccccc1C(F)(F)F)C(=O)c1cc2c(s1)CCCCC2` was tested, and the Potency [1] was “inactive”, the Potency [2] was “inactive” and the Potency [3] was “inactive”. For the same compound, the Potency [4] was “inactive” and the Potency [5] was “inactive”.
In the case of `COc1cccc(NC(=O)c2csc3c2CCCC3)c1`, the Potency [1] is reported as “inactive”, the Potency [2] is reported as “inactive” and the activation [3] is reported as 8.66% [at 17.1 µM, percent relative to cAMP agonist control]. For the same compound, the Potency [4] was “inactive” and the activity change, negative = inhibition [5] was -28.5% [at 30.8 µM].
For `O=C1N=c2ccccc2=C1c1sc(Nc2ccc(O)cc2)nc1O`, the Potency [1] was 30.1 µM (active), the Potency [2] was “inactive” and the Potency [3] was “inactive”. The Potency [4] was “inactive” and the Potency [5] was “inactive”.

Source: PubChem BioAssay (NCATS)
